Experimental data taken from PubChem BioAssay AID430 (Sanford-Burnham Center for Chemical Genomics, 2006).
The whole screen tested about 63,000 compounds, of which about 1,100 (1.7%) were called active. What follows is part of a selection rich in actives, with near analogues and random picks from the rest. Potency and affinity values are given separately. A number with no mark means an inactive call. Cut-off read from the data, not from the text of the source: active = cytotoxicity above about 50%; inactive = the rest.

Experiment: cytotoxicity in HPDE-C7 cells, cell-based, fluorescence, HTS (AID 430);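 note: cells exposed to compound for 48 hours before viability readout; 0% = vehicle and 100% = reference cytotoxic drug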
Conditions: HPDE-C7 pancreatic duct cells viability, at 10 µM, active compounds read high

| Compound | cytotoxicity |
| --- | --- |
| COCCn1c(N)c(C(=O)NCC2CCCO2)c2nc3ccccc3nc21 (centres undefined) | 11.4% |
| CCC(C)(C)n1nnnc1C(c1ccccc1F)N1CCC(C(N)=O)CC1 (centres undefined) | 56.3% (active) |
| Cc1nn2c(-c3ccc(Cl)cc3Cl)nnc2s1 | -9.3% |
| Cc1nc(Nc2ccc(F)cc2)[nH]c(=O)c1CCC(C)C | 62.1% (active) |
| COc1cccc(Oc2cn[nH]c2-c2ccc(O)cc2O)c1 | 36% |
| Cc1nc(NC(=O)c2ccccc2)sc1-c1csc(NCc2ccco2)n1 | 63.4% (active) |
| Cc1ccc(S(=O)(=O)NC(=O)Nn2c(C)nnc2C)cc1 | -7.7% |
| CN(C)c1ccc(S(=O)(=O)c2ccc(Cl)cc2)cc1 | 1% |
| COc1cc(-c2cc(C(=O)N3CCN(c4ccccn4)CC3)c3ccccc3n2)cc(OC)c1OC | 14.4% |
| CS(=O)(=O)N1CCc2cc(-c3csc(NC(=O)Cc4cccs4)n3)ccc21 | -7.8% |
| Cc1cc(C)c2c(=O)n(CC(=O)NCCCN3CCOCC3)sc2n1 | 6.4% |
| Clc1ccc(SCCn2ccnc2)cc1 | -0.3% |
| O=C(COc1cc(Cl)c(Cl)cc1Cl)Nc1ccncc1 | 14.9% |
| O=C(Nc1nc2c(s1)CCCC2)c1cc2n(n1)C(C(F)(F)F)CC(C1CC1)N2 (centres undefined) | 45.6% |
| COc1cc2c(cc1OC)CN(C(=O)c1ccccc1C(=O)O)CC2 | -15.6% |
| CCOc1ccc(C2N(c3cc(Cl)ccc3OC)C(=O)C3CCCN32)cc1OC (centres undefined) | -15.6% |
| O=S(=O)(NCC1CC1)c1cccc(S(=O)(=O)N2CCCC2)c1 | -7.4% |
| Cc1cc(C)nc(-n2nc(C)cc2NC(=O)CN2CCc3ccccc3C2)n1 | 19.1% |
| COC(=O)c1ccc2c(c1)N(Cc1nc(-c3cccc(C)c3)oc1C)C(=O)C1CCCN21 (centres undefined) | 55.8% (active) |
| CCOC(=O)C1=C(N2CCCCC2)c2cc3c(n2C1=O)CCCC3 | 10.1% |
| O=C(CSCc1cccc(Br)c1)N1CCOCC1 | -8.7% |
| FC(F)C(F)(F)C(F)(F)C(F)(F)c1cc(-c2ccccc2)n[nH]1 | 83.3% (active) |
| CCN1CCN(CCNC(=O)c2ccc(CS(=O)(=O)c3ccccc3C)o2)CC1 | -0.5% |
| O=S(=O)(NCC1CCCO1)c1cccc2nsnc12 (centres undefined) | -2.4% |

| Compound | cytotoxicity |
| --- | --- |
| Oc1c(CN2CCCCC2)cc(COCc2ccccc2)c2cccnc12 | -10.8% |
| Cc1cc(NC(=O)Cn2cc(C(F)(F)F)cc(Cl)c2=O)no1 | 4.3% |
| CCOc1cc(C2C(C#N)=C(N)Oc3n[nH]c(CC)c32)ccc1OCCN1CCOCC1 (centres undefined) | -1.8% |
| CCOc1ccc2nc(NCCNC(=O)C3CC3)c(C)cc2c1 | -13.7% |
| CCOc1cccc(C(=O)Nc2ccc(N3CCN(S(C)(=O)=O)CC3)cc2)c1 | -6.2% |
| COc1cc(-c2ccc(NC(=O)CN3CCCCC3)c(OC)c2)ccc1NC(=O)CN1CCCCC1 | -11.3% |
| COc1cc(CC(=O)Oc2ccc3c(c2)OCO3)cc(OC)c1OC | 28.4% |
| C=CCn1c(O)c(C(CC)=NCc2cccnc2)c(=O)[nH]c1=O | -2.2% |
| O=C(c1cnc2n(c1=O)CCS2)N1CCN(c2ccc(Cl)c(Cl)c2)CC1 | -3.5% |
| O=C(Nc1nc(-c2ccc(Cl)s2)cs1)c1cccs1 | 12.2% |
| CCOc1ccc2[nH]c(=O)c(CN(Cc3cccs3)C(CC)c3nnnn3C(C)(C)CC)cc2c1 (centres undefined) | 59% (active) |
| Oc1ccc2c(c1)oc1cc(O)ccc12 | 56.4% (active) |
| CCCNC(=O)c1ccccc1NS(=O)(=O)c1ccc2c(c1)OCCO2 | 14.8% |
| COc1ccc(-c2nnc(NC(=O)c3cc(Cl)ccc3Cl)o2)cc1 | 33.1% |
| CCn1c(=O)cc(SCC(=O)NCc2ccco2)c2ccccc21 | 62.1% (active) |
| CCOC(=O)C1=C(SCC(=O)Nc2ccccc2)NC(=O)C(C#N)C12CCCCC2 (centres undefined) | 1.9% |
| Cc1nc2c(c(=O)n1CCC1=CCCCC1)c1nc3ccccc3nc1n2/N=C/c1ccco1 | 63.7% (active) |
| Cc1nnc(SCC(=O)n2c3c(c4ccccc42)CCCC3)s1 | -1% |
| CCOC(=O)C1CCN(C(=O)CNS(=O)(=O)c2cccs2)CC1 | -14.6% |
| CCn1c(=O)cc(C(=O)OC)sc1=Nc1ccc(F)c(F)c1 | 17.4% |
| C/C=C/c1ccc(OC)c(OC(C)=O)c1 | -5.1% |
| CCn1ncc(C2=NOC(C(=O)NCc3ccccc3)C2)c1C (centres undefined) | 54.7% (active) |
| CCC(CC)C(=O)Nc1cc(NC(=O)C(CC)CC)cc(C(=O)O)c1 | -16.6% |
| CC(=O)N1CCc2cc(S(=O)(=O)CCC(=O)N3CCN(C(=O)c4ccco4)CC3)ccc21 | 1.6% |

| Compound | cytotoxicity |
| --- | --- |
| CCOC(=O)Cc1c(C)c2ccc(N(CC)CC)cc2oc1=O | -17.8% |
| CCNc1ccc(C(=O)OCC)cc1NC(=O)c1cccc(S(=O)(=O)N2CCOCC2)c1 | 1.8% |
| CCOc1ccc(C2=Nn3c(nnc3-c3ccc(OC)cc3)SC2)cc1 | 45.9% |
| O=C(O)CCc1ccc(-c2cccs2)n1NC(=O)c1ccc(Cl)cc1 | 0.6% |
| COc1cc(C2=NOC(C(=O)Nc3ccc(C)cc3)C2)cc(OC)c1OC (centres undefined) | -9.2% |
| Cc1cccc(OCCCN2CCCCCC2)c1 | 19.3% |
| COc1ccc(N2CCN(C(=O)CCN3C(=O)c4ccccc4S3(=O)=O)CC2)cc1 | -0.5% |
| Cc1ccc(S(=O)(=O)c2c(N)n(/N=C/c3ccco3)c3nc4ccccc4nc23)cc1 | 38.7% |
| COc1ccc(Br)cc1C(=O)Nc1cccc(NC(=O)c2ccco2)c1 | 42.6% |
| CCC(=O)c1ccc(O)cc1 | -18.7% |
| COc1cc(Cl)c(S(=O)(=O)n2cnc(C)c2)cc1Cl | -0.2% |
| COc1cccc(C2=Nn3c(nnc3-c3ccccc3O)SC2)c1 | -36.1% |
| COC(=O)CN1C(=O)CC(C)(C)S(=O)c2ccccc21 (centres undefined) | -9.1% |
| Cc1c(C(=O)OC(C)C)[nH]c2c1C(=O)CC(C)(C)C2 | -0.2% |
| COc1ccc(Cl)cc1NC(=O)N1CCN(S(C)(=O)=O)CC1 | -6.5% |
| c1ccc(Nc2ccccc2Nc2ccccn2)nc1 | -35.9% |
| O=C(C1=C(O)C(=O)N(c2ncccn2)C1c1ccc(Cl)c(Cl)c1)c1ccco1 (centres undefined) | 7.8% |
| CCOC(=O)c1c(C)oc2c1c(/C=N/c1ccccn1)c(O)c1ccccc12 | 1.4% |
| O=C(NC1CCCCC1)NC1CCN(S(=O)(=O)c2ccc3c(c2)OCCO3)CC1 | -1.5% |
| CNC(=O)c1ccccc1NC(=O)c1c(O)c2c([nH]c1=O)CCCC2 | 0% |
| COCCN1C(=O)C(=O)/C(=C(/O)c2ccc(OC(C)C)cc2)C1c1cccnc1 (centres undefined) | -2.7% |
| c1ccc(CSc2nnc3c(n2)OC(c2ccco2)Nc2ccccc2-3)cc1 (centres undefined) | -3.6% |
| O=C1c2ccccc2-c2onc3ccc(NCc4ccco4)c1c23 | 62.1% (active) |
| Cc1csc(NC(=O)C2CCC(C)(C(=O)O)C2(C)C)n1 (centres undefined) | -12.1% |

| Compound | cytotoxicity |
| --- | --- |
| CCc1c(C(=O)Nc2ccc(S(=O)(=O)N3CCOCC3)cc2)csc1C | 11% |
| COC(=O)Cc1cc(=O)n2[nH]c(C)nc2n1 | -15.9% |
| N#CC1=C(N)Oc2cc(O)ccc2C1c1ccncc1 (centres undefined) | 3% |
| O=C(CSc1nnc(CNC(=O)c2cccs2)o1)NC1CCCCC1 | -2.7% |
| COc1ccccc1-n1c(SCC(=O)NC(C)(C)C)nnc1-c1ccco1 | 3.2% |
| O=C(CSCc1ccco1)c1cccs1 | -7.2% |
| O=C(CCS(=O)(=O)c1cccc2nsnc12)N1CCN(C(=O)c2ccco2)CC1 | -15.9% |
| CCN(CC)CCNc1nc(-c2ccco2)c2c(c1C#N)CC(C)(C)OC2 | -14.1% |
| CN(C)c1ccc(C(=O)Nc2nnc(-c3ccc(Cl)cc3)o2)cc1 | 31.7% |
| Cc1ccccc1Cn1cc(NC(=O)c2noc3c2CC(C(C)(C)C)CC3)cn1 (centres undefined) | 25.7% |
| CC(C)CC(=O)Nc1cccc(-c2cn3ccsc3n2)c1 | 2.6% |
| O=C(c1cc(-c2cccs2)on1)N1CCN(c2ccccc2)CC1 | 51.3% (active) |
| CCOCCCN1CC(C(=O)NCCc2ccccc2)CC1=O (centres undefined) | -5.3% |
| CC(NC(=O)c1noc2c1CCCC2)c1ccccc1 (centres undefined) | 4.7% |
| COc1ccc(-c2oc3ncnc(NCCCN4CCOCC4)c3c2-c2ccc(OC)cc2)cc1 | 67.3% (active) |
| Cc1cc(=O)[nH]c(N2CCN(C(c3ccccc3)c3ccccc3)CC2)n1 | -6% |
| Nc1nc(C(=O)N2CCOCC2)nn1S(=O)(=O)c1ccc(Cl)cc1 | 2.7% |
| Cc1cc(C(=O)COC(=O)C2=COCCO2)c(C)n1-c1ccc2c(c1)OCO2 | -7.4% |
| Cc1cnc(C(=O)Nc2ccc(N3CCN(C(=O)OC(C)(C)C)CC3)cc2)cn1 | 50.5% (active) |
| CC1CC(=O)N(CC(=O)N2CCCC2)c2ccccc2S1 (centres undefined) | -19.6% |
| COC(=O)CSc1nnc(CSc2nc(C)cc(C)n2)n1Cc1ccco1 | -2.1% |
| Cc1cc(C)c2[nH]c(=O)c(C(c3nnnn3C3CCCC3)N3CCOCC3)cc2c1 (centres undefined) | -7.3% |
